# Experimental data published in the supplement of paper PMC11555231.
# Target: PADI4, Q9UM07
# Test: log2 enrichment score relative to parent PADI4_3 peptide (binding to PADI4); higher = tighter binding than parent
# Details: CaCl2: 10 mM
# Method: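 Deep mutational scan of the cyclic peptide PADI4_3 (ClAc-D-Tyr1 initiator, thioether-cyclised to Cys12, C-terminal Gly plus HA tag, mRNA-displayed). Positions 2-11 were each randomised by NNK codons; Met was reprogrammed as N-methyl-alanine (MeA). One round of equilibrium panning against bead-immobilised human PADI4 (100 nM, 10 mM CaCl2, RT). Log2 enrichment (bound/input frequency) relative to the parent sequence (0 = parent), mean of three independent selections.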
# PADI4, Q9UM07, sequence (Q9UM07 whole entry): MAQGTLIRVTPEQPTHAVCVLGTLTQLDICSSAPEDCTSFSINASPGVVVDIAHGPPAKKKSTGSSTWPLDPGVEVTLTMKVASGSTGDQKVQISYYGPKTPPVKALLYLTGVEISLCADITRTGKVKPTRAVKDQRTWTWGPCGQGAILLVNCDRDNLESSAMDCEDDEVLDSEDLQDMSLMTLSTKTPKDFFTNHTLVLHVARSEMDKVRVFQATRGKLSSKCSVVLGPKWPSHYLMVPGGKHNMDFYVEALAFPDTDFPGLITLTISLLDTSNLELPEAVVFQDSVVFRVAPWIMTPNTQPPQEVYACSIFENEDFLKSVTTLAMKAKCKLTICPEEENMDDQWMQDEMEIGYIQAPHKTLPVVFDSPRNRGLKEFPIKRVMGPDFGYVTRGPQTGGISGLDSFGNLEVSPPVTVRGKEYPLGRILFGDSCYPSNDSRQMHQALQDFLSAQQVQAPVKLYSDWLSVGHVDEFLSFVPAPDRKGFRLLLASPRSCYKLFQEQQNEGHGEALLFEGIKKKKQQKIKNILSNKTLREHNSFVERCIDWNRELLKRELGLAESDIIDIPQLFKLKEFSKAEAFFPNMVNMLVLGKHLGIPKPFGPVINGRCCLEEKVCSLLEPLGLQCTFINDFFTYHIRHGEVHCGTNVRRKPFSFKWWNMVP
row,Binder,log2 enrichment score
1,YRHHHYRHPKYCG [PADI4_3_D3H D3H],-3.57
2,YRDHHYRHPKYCG [PADI4_3_H4H H4H],0
3,YRDHKYRHPKYCG [PADI4_3_H5K H5K],-2.71
4,YRDHHKRHPKYCG [PADI4_3_Y6K Y6K],-1.84
5,YKDHHYRHPKYCG [PADI4_3_R2K R2K],0.59
6,YRDHHYKHPKYCG [PADI4_3_R7K R7K],-0.44
7,YRDHHYRKPKYCG [PADI4_3_H8K H8K],-3.86
8,YRDHHYRHKKYCG [PADI4_3_P9K P9K],-1.76
9,YRDHHYRHPKYCG [PADI4_3_K10K K10K],0
10,YRDHHYRHPKKCG [PADI4_3_Y11K Y11K],-4.77
11,YRKHHYRHPKYCG [PADI4_3_D3K D3K],-3.84
12,YRDKHYRHPKYCG [PADI4_3_H4K H4K],-2.3
13,YRDHRYRHPKYCG [PADI4_3_H5R H5R],-3.55
14,YRDHHRRHPKYCG [PADI4_3_Y6R Y6R],-0.786
15,YRDHHYRHPKYCG [PADI4_3_R2R R2R],0
16,YRDHHYRHPKYCG [PADI4_3_R7R R7R],0
17,YRDHHYRRPKYCG [PADI4_3_H8R H8R],-3.15
18,YRDHHYRHRKYCG [PADI4_3_P9R P9R],-1.83
19,YRDHHYRHPRYCG [PADI4_3_K10R K10R],-0.238
20,YRDHHYRHPKRCG [PADI4_3_Y11R Y11R],-3.96

row,Binder,log2 enrichment score
1,YRRHHYRHPKYCG [PADI4_3_D3R D3R],-2.94
2,YRDRHYRHPKYCG [PADI4_3_H4R H4R],2.48
3,YRDHDYRHPKYCG [PADI4_3_H5D H5D],-4.15
4,YRDHHDRHPKYCG [PADI4_3_Y6D Y6D],-2.27
5,YDDHHYRHPKYCG [PADI4_3_R2D R2D],-3.75
6,YRDHHYDHPKYCG [PADI4_3_R7D R7D],0.031
7,YRDHHYRDPKYCG [PADI4_3_H8D H8D],-3.82
8,YRDHHYRHDKYCG [PADI4_3_P9D P9D],-2.06
9,YRDHHYRHPDYCG [PADI4_3_K10D K10D],-2.34
10,YRDHHYRHPKDCG [PADI4_3_Y11D Y11D],-3.74
11,YRDHHYRHPKYCG [PADI4_3_D3D D3D],0
12,YRDDHYRHPKYCG [PADI4_3_H4D H4D],-4.33
13,YRDHEYRHPKYCG [PADI4_3_H5E H5E],-4.25
14,YRDHHERHPKYCG [PADI4_3_Y6E Y6E],-1.85
15,YEDHHYRHPKYCG [PADI4_3_R2E R2E],-2.93
16,YRDHHYEHPKYCG [PADI4_3_R7E R7E],-0.753
17,YRDHHYREPKYCG [PADI4_3_H8E H8E],-3.8
18,YRDHHYRHEKYCG [PADI4_3_P9E P9E],-1.89
19,YRDHHYRHPEYCG [PADI4_3_K10E K10E],-1.11
20,YRDHHYRHPKECG [PADI4_3_Y11E Y11E],-4.21

row,Binder,log2 enrichment score
1,YREHHYRHPKYCG [PADI4_3_D3E D3E],-2.84
2,YRDEHYRHPKYCG [PADI4_3_H4E H4E],-3.05
3,YRDHCYRHPKYCG [PADI4_3_H5C H5C],-4
4,YRDHHCRHPKYCG [PADI4_3_Y6C Y6C],-3.47
5,YCDHHYRHPKYCG [PADI4_3_R2C R2C],-2.34
6,YRDHHYCHPKYCG [PADI4_3_R7C R7C],-0.84
7,YRDHHYRCPKYCG [PADI4_3_H8C H8C],-2.95
8,YRDHHYRHCKYCG [PADI4_3_P9C P9C],-2.79
9,YRDHHYRHPCYCG [PADI4_3_K10C K10C],-2.06
10,YRDHHYRHPKCCG [PADI4_3_Y11C Y11C],-3.92
11,YRCHHYRHPKYCG [PADI4_3_D3C D3C],-4.3
12,YRDCHYRHPKYCG [PADI4_3_H4C H4C],-3.15
13,YRDHSYRHPKYCG [PADI4_3_H5S H5S],-3.98
14,YRDHHSRHPKYCG [PADI4_3_Y6S Y6S],-2.21
15,YSDHHYRHPKYCG [PADI4_3_R2S R2S],-2.91
16,YRDHHYSHPKYCG [PADI4_3_R7S R7S],-0.05
17,YRDHHYRSPKYCG [PADI4_3_H8S H8S],-2.81
18,YRDHHYRHSKYCG [PADI4_3_P9S P9S],-1.69
19,YRDHHYRHPSYCG [PADI4_3_K10S K10S],-1.42
